High-throughput results: PubChem BioAssay, National Center for Advancing Translational Sciences (NCATS)
SMN2 splice enh – SMN2 splice variant enhancement; HEK293 SMN2-luciferase splicing reporter, luminescence, 30-36 h; Potency, µM (highest dose often 46.1 µM), actives largely listed as activators; 210,000 compounds, 2.8% hits; AID 1458; further: nearly all actives have a fitted effect of over 55% in size
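HEK293 cells carry an SMN2 minigene-luciferase reporter in which exon 7 inclusion puts luciferase in frame. Cells were seeded at 2000 cells/well, attached for 10-12 hours, then exposed to compounds for 30-36 hours at 37C before ONE-Glo luminescence.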
NPC1 promoter act – activates the NPC1 promoter; 320,000 compounds, 2.4% hits; Potency, µM (titrated, usually from 9.22 µM), most hits filed as activators; Huh7 NPC1 promoter luciferase reporter, 24 h; further: nearly all actives have a fitted effect of over 60% in size
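Luminescence from an NPC1 promoter-driven luciferase reporter in stably transfected Huh7 cells was measured after 24 h compound treatment at 37 °C, followed by 10 min ambient incubation with luciferase detection reagent.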
FLuc modulator – counter-screen for miR-21 project: firefly luciferase inhibitors or activators. 360,000 compounds, 6.9% hits. P08659. Potency, µM (highest dose often 57.5 µM), actives largely listed as inhibitors. purified FLuc, Km substrates, luminescence inhibition. AID 588342; further: nearly all actives have a fitted effect of over 55% in size
Target sequence (P08659 whole entry, looked up): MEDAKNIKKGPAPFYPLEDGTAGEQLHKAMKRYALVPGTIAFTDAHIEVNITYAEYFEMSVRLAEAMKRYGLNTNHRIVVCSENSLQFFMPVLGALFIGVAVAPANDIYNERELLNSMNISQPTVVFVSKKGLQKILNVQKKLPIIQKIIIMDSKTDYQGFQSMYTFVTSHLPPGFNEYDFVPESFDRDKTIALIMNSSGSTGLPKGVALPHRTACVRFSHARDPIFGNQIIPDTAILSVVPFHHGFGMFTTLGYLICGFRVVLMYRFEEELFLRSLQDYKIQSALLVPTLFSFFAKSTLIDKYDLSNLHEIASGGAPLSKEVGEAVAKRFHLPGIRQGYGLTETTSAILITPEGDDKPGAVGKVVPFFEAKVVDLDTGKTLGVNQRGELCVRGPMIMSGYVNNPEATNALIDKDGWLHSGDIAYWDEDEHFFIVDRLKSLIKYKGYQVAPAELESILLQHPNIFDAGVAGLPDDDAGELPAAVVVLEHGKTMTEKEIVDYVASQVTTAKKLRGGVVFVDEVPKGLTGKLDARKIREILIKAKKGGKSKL
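Purified P. pyralis luciferase, 10 nM final, with Km-level 10 uM D-luciferin and 10 uM ATP in 50 mM Tris acetate pH 7.5, 10 mM Mg acetate, 0.01% Tween-20, 0.05% BSA; 6-point qHTS titration about 60 µM downward; luminescence read.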
ELG1 genotox – induces genotoxicity in HEK293T cells with luciferase-tagged ELG1. HEK293T ELG1-luciferase reporter, luminescence, 16 h. AID 504466. Potency, µM (titrated, usually from 46 µM), actives largely listed as activators. 330,000 compounds, 1.3% hits; further: nearly all actives have a fitted effect of over 60% in size
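Luminescence read-out: rising ELG1-luciferase signal, reflecting elevated ELG1 protein under genetic stress, flags genotoxic compounds. Cells were treated for 16 hr at 37 °C before ONE-Glo detection.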
Rab9 prom act – activators of Rab9 promoter; 320,000 compounds, 2.8% hits; Potency, µM (top dose mostly 9.22 µM), actives largely listed as activators; Huh7 Rab9 promoter-luciferase reporter, luminescence, 24 h; further: nearly all actives have a fitted effect of over 60% in size
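Quantitative HTS format; Huh7 Rab9-luciferase reporter cells (1500/well) receive compound 2 h post-plating, incubate 24 h at 37 °C, then get luciferase reagent for 10 min before luminescence reading.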
Hits are given with their value; – = inactive; ? = inconclusive; · = no result given; [ ] = remark or other dose. In the library only some 7.4% were active in any assay of this set; here they are far more common. The call rests on the fitted dose curve; in most records, active means well fitted curve in the direction sought with a large enough effect; inconclusive means small, poorly fitted or top-dose-only effect, or another doubt; inactive means no such curve, though single readings can be large; an effect the other way counts as inactive or inconclusive.

SMILES | SMN2 splice enh | NPC1 promoter act | FLuc modulator | ELG1 genotox | Rab9 prom act
O=C(COc1cc(Cl)c(Cl)cc1Cl)NC(=O)Nc1ccc2c(c1)OCCO2 | 18µM | ? | 21µM | ? | ?
CCc1ccc(NC(=O)c2cc(S(=O)(=O)N3CCCCCC3)ccc2F)cc1 | · | · | – | · | ·
COc1ccc(NC(=O)/C=C/c2ccc(Cl)cc2)cc1 | 11.2µM | 2.06µM | · | · | 2.51µM
CCOc1ccc(-c2nnc(SCC(=O)Nc3ccccc3C(F)(F)F)o2)cc1 | · | · | – | · | ·
Cc1csc(NC(=O)Cc2coc3cc(C)c(C(C)C)cc23)n1 | ? | – | – | – | –
Cc1sc2ncn(CC(=O)Nc3ccc(C(F)(F)F)cc3)c(=O)c2c1S(=O)(=O)N1CCN(C)CC1 | – | · | – | · | ·
COc1ccc(/C=C/C(=O)NC(=S)Nc2ccc(S(=O)(=O)Nc3ccc(OC)nn3)cc2)cc1 | –[1.84 µM] | – | ? | – | –
Cc1ccnc(N/N=C/c2ccccc2)n1 | 13µM | 2.5µM | 7.6µM | ? | 1.3µM
S=C1NC2(CCS1)Oc1ccccc1C1CC(c3ccccc3)=NN12 (stereo unspecified) | · | – | 27µM | – | –
C#CCCCC(=S)Nc1ccccc1 | – | · | · | · | ·
Cc1ccc(N=c2sc(C)c(C)n2C)cc1 | ? | ? | 21µM | ? | ?
N/C(=N\OC(=O)CCCc1ccccc1)c1cccnc1 | – | – | 17µM | – | –
CC(C)NC(=O)COc1ccccc1C#N | – | – | – | – | –
N/C(=N\OC(=O)CCCOc1ccccc1)c1ccc(Br)cc1 | – | – | – | – | –
Cc1nnc(NC(=O)c2ccncc2)s1 | – | – | – | – | –
CCOC(=O)c1nc2ccccc2s1 | – | – | 13.5µM | ? | –
O=C(Nc1nc2ccc(F)cc2s1)c1ccc(N2CCCC2=O)cc1 | · | 0.4µM | – | 0.46µM | 0.32µM
O=c1c2ccccc2sn1-c1nccs1 | – | – | 8.5µM | – | –
N#Cc1ccc(C(=O)Nc2ccc3ccccc3c2)cc1 | · | 0.35µM | 1.3µM | ? | 0.45µM
Cc1cc(C)n(C(=O)/C=C/c2cccs2)n1 | · | – | 16.9µM | – | –
O=C(NCc1ccc(F)cc1)c1cc(Sc2ccc(F)cc2F)nc2ccccc12 | · | · | – | · | ·
O=C(O)c1ccc(N/N=C/c2ccc(-c3cc(Cl)ccc3Cl)o2)cc1 | · | ? | 9.5µM | ? | ?
Cc1ccc(N=CC=C2OC(C)(C)C(C)(C)O2)c(C)c1 | – | – | 7.6µM | – | –
CCOc1ccc(-c2nc3c(c(SCC(=O)N4CCCCC4)n2)Cc2cccc(OC)c2O3)cc1 | – | · | – | · | ·
C=CCN1C(=O)/C(=C/c2ccsc2)SC1=S | – | – | – | – | –
SMILES | SMN2 splice enh | NPC1 promoter act | FLuc modulator | ELG1 genotox | Rab9 prom act
O=C(CNC(=O)c1cccs1)NCC(=O)OCc1c(F)cccc1Cl | – | – | – | – | –
COc1ccc(-c2noc(CN(C(C)C)S(=O)(=O)c3ccc(Br)cc3)n2)cc1 | – | · | – | · | ·
CC(C)S(=O)(=O)c1csc(C(=O)Nc2ccc(F)cc2)c1N | · | 0.562µM | 6.01µM | 2.91µM | 0.562µM
Cc1ccc2c(CNC3CCC(C)CC3)c(C(=O)O)n(Cc3cccc(F)c3)c2c1 (stereo unspecified) | · | · | – | · | ·
O=C(NCc1ccccc1Cl)c1ccc(Cn2c(SCc3ccccc3)nc3cccnc32)cc1 | · | · | 5.36µM | · | ·
Cn1c(=O)n(C)c2cc(N3CCOCC3)c(NS(=O)(=O)c3ccc(C(C)(C)C)cc3)cc21 | – | · | – | · | ·
Cc1cc(-c2ccccc2)nc(-c2ccccc2)c1C | · | – | 0.17µM | 21µM | ?
O=C(Nc1ccc(CN2CCS(=O)(=O)CC2)cc1)c1ccc(F)cc1 | · | – | – | – | –
COC(=O)c1c(NC(=O)c2ccc([N+](=O)[O-])o2)sc2c1CCN(C(C)C)C2 | · | – | – | – | –
CSC1=NC2(CCN(C(=O)NC3CCCCC3)CC2)N=C1c1ccc(C(C)(C)C)cc1 | · | · | – | · | ·
COc1ccc([C@]23Cc4cc(OC)c(OC)cc4C(O2)c2c(cc(C)oc2=O)O3)cc1 | · | –[1.84 µM] | –[11.5 µM] | · | –[1.84 µM]
Cc1cc(/C=C2\SC(=O)N(C)C2=O)c(C)n1-c1ccc(O)cc1 | · | 0.45µM | 0.48µM | 0.65µM | 0.2µM
Clc1ccc(N2CCN(c3ncnc4c3cnn4-c3ccccc3)CC2)cc1Cl | · | · | – | · | ·
CCCCC/C=C\C=C\[C@H](O)CCCCCCCC(=O)O | – | · | · | · | ·
O=C1CN(c2nc(-c3cccs3)nc3sc4c(c23)CCCC4)CCN1 | ? | – | 6µM | ? | –
CN(C)c1ccc(C(=O)OCC(=O)c2cccs2)cc1 | 6.3µM | 3.5µM | 3.4µM | 8.2µM | 1.8µM
N/C(=N\OC(=O)c1ccc(Cl)cc1Cl)c1ccncc1 | · | 1.58µM | 1.9µM | 9.2µM | 1.78µM
COc1cccc(N2CCN(C(=O)CNC(=O)c3sc4ccccc4c3Cl)CC2)c1 | · | – | ? | – | –
CCn1c(C(=O)NCCc2ccc(S(N)(=O)=O)cc2)cc2sc(Cl)cc21 | – | · | – | · | ·
CCCCn1c(=O)c2oc3ccccc3c2n(Cc2ccccc2C)c1=O | · | · | – | · | ·
Cc1ccc(-c2csc(NC(=O)/C=C/c3ccco3)c2C(=O)O)cc1 | 11µM | 3.2µM | 6µM | ? | 1.8µM
Cc1ccc(CCNC(=O)NC(C)(C)C)cc1 | 3.55µM | ? | ? | – | ?
COc1ccc(OCC2c3cc(OC)c(OC)cc3CCN2C(=O)c2c(F)cccc2F)cc1 (stereo unspecified) | · | · | – | · | ·
CC(=O)c1ccc(NC(=S)NNC(=O)c2ccncc2)cc1 | – | – | 19µM | – | –
COc1ccc(-c2cc(C(=O)OCC(=O)c3c(N)n(C)c(=O)n(C)c3=O)c3ccccc3n2)cc1 | – | – | 7.6µM | – | –
SMILES | SMN2 splice enh | NPC1 promoter act | FLuc modulator | ELG1 genotox | Rab9 prom act
CCOc1ccccc1NC(=O)c1nn(C)c2c1CSc1ccccc1-2 | · | · | – | · | ·
COc1ccc(CNC(=O)Cn2c(SCC(=O)Nc3ccc(OC)cc3)nc3ccccc32)cc1 | · | · | – | · | ·
O=C(O)C1CCC(c2ccc(-c3ccccc3)cc2)CC1 (stereo unspecified) | · | 2.8µM | 6.7µM | ? | ?
COc1ccc(-c2csc(NC(=O)Cc3ccccc3)n2)cc1OC | · | – | ? | –[9.26 µM] | –
CCN1CCN(c2ncnc3c2cnn3-c2ccccc2)CC1 | – | ? | 23.9µM | ? | –
CCCc1ccc2oc(C(=O)N3CCCC3)c(C)c2c1 | · | – | 21.3µM | ? | ?
C(=N\Nc1nc2ccccc2[nH]1)/C1CCCCC1 | – | – | 3.38µM | ? | –
COc1ccc(C2=NNC(c3cc(Cl)cc4c3OCOC4)C2)c(O)c1 (stereo unspecified) | – | – | 13µM | – | –
COCCCn1c(SCC(=O)n2c(C)c(C)c3ccccc32)nnc1-c1ccoc1C | – | – | – | 18µM | –
COc1cc(OC)cc(-c2cc3nc(C)c(CCC(=O)NC(C)CCc4ccco4)c(C)n3n2)c1 (stereo unspecified) | – | – | – | – | –
CCCc1cc2c(=O)c(-c3ccccn3)coc2cc1OC | ? | 2µM | 4.8µM | ? | 1.6µM
O=C(NC1CCCCC1)c1ccc2c(c1)N(Cc1ccc(Cl)cc1)C(=O)c1ccccc1S2(=O)=O | – | · | – | · | ·
O=C(Nc1cccc(F)c1)c1ccc(CSc2ccccc2)o1 | ? | – | 19µM | – | –
O=C(CNc1ccccc1)N/N=C/c1cn(-c2ccccc2)nc1-c1ccccc1 | – | – | – | – | –
CCOc1ccc(N2C(=O)CCC2=O)cc1 | – | – | – | – | –
N/C(Cc1cccc2ccccc12)=N\OC(=O)c1cccs1 | – | – | – | – | –
Fc1cccc(/C=N/Nc2ncnc3nc[nH]c23)c1 | 10µM | ? | 19µM | – | 3.5µM
